Bioassay records deposited in PubChem BioAssay by National Center for Advancing Translational Sciences (NCATS).
ALOX12 inh = Primary qHTS assay for inhibitors of human arachidonate 12S-lipoxygenase (ALOX12): Round 2; Polyunsaturated fatty acid lipoxygenase ALOX12 (Homo sapiens), P18054; purified 12hLO, xylenol orange hydroperoxide absorbance; Potency, µM (series often up to 108 µM), for inactives: top-dose activity change, negative = inhibition, usual class: inhibitors; hit rate 1.1% among 580,000; AID 1671190, 2021; also: % is scaled to controls: 0 for no effect and ±100 for the full control effect
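Purified human 12hLO (150 nM final) in 25 mM Hepes, 0.01% Triton X-100, pH 7.0 was preincubated 15 min at room temperature with compound. Then 40 uM arachidonic acid was added, 30 min. Hydroperoxide was read by Fe-XO absorbance ratio 573/405 nm.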
G9a inh = qHTS Assay for Inhibitors of Histone Lysine Methyltransferase G9a | G9a H3K9 monomethylation, AlphaScreen, 2 h | hit rate 8.8% among 350,000 | Potency, µM (doses to about 102 µM), for inactives: at the highest dose activity, negative = inhibition, actives largely listed as inhibitors; also: % is scaled to controls: 0 for no effect and ±100 for the full control effect; nearly all actives have a fitted effect of over 75% in size
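Methyltransferase reactions run at room temperature for 2 h (20 nM enzyme, 500 nM biotin-H3K9 peptide, 20 uM SAM) after a 15 min compound preincubation; product detected by AlphaScreen beads and anti-H3K9me1 antibody.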
Sfp PPTase inh = qHTS Assay for Inhibitors of Bacillus subtilis Sfp phosphopantetheinyl transferase (PPTase) | hit rate 3.5% among 310,000 | 4'-phosphopantetheinyl transferase ffp (Bacillus subtilis), Q9F4F7 | Potency, µM, for inactives: largest response in the series, negative = inhibition, most hits filed as inhibitors | Biochemical Sfp PPTase activity, qHTS;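 also: the enzyme is Sfp with the accession as filed and its product quenches rhodamine fluorescence; 0% = enzyme reaction without inhibitor and -100% = no enzyme wells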
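Fluorescence-quenching assay: 15 nM Sfp-PPTase preincubated 15 min at room temperature with compound, then 5 uM rhodamine-CoA and 12.5 uM BHQ-2-labelled YbbR peptide added. Fluorescence (ex 525/em 598 nm) read at start and after 30 min; difference gives rate.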
VDR inhibitor = Inhibitors of the vitamin D receptor (VDR): qHTS. Vitamin D3 receptor (Homo sapiens), P11473. hit rate 0.93% among 400,000. VDR-SRC2-3 peptide fluorescence polarization, 2 h. Potency, µM, without a hit: max response, negative = inhibition, hits mostly inhibitors; also: % is scaled to controls: 0 for no effect and ±100 for the full control effect
Target sequence (P11473 whole entry, looked up): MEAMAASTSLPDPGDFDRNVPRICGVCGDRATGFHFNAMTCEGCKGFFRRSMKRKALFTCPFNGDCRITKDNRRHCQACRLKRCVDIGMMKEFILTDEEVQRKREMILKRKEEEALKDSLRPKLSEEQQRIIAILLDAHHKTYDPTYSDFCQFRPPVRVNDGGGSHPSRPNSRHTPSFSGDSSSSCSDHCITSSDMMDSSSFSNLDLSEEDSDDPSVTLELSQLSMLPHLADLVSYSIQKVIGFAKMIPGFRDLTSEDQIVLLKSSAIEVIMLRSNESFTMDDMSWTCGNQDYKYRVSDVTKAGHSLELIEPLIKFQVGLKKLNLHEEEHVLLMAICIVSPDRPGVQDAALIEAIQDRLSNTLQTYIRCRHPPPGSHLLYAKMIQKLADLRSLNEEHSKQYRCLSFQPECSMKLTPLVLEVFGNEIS
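VDR–SRC2-3 interaction, FP format. Cmpds 23 nl via pintool, brief spin, 2 h ambient incubation.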
Glioma ERSR ind = qHTS for Inducers of the Endoplasmic Reticulum Stress Response (ERSR) in Human Glioma: qHTS. U87-MG GRP78 promoter luciferase reporter, 16 h. Potency, µM, for the others: at the highest dose activation, most hits filed as activators. hit rate 0.02% among 420,000. AID 602332, 2012; also: series mostly up to about 76 µM; % of control where 0% means no effect; nearly all actives have a fitted effect of over 35% in size
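Stably transfected U87-MG human glioma cells carrying a GRP78-based luminescent sensor were seeded at 1000 cells/well, pin-dosed with compounds and incubated 16 h. Luciferase reagent was then added, and end-point luminescence was read after 10 min at room temperature.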
VDR confirm = qHTS for Inhibitors of the vitamin D receptor (VDR): Hit Validation in Primary Screen; shares compounds with VDR inhibitor; VDR-coactivator inhibition assay, qHTS confirmation; Potency, µM, actives largely listed as inhibitors; hit rate 89% among 840
VDR FP = qHTS for Inhibitors of the vitamin D receptor (VDR): Hit Validation using a Fluorescein Assay; shares compounds with VDR inhibitor; VDR-coactivator binding, fluorescein fluorescence polarization; Potency, µM (highest dose often 57.1 µM), without a hit: top-dose activity change, negative = inhibition, actives largely listed as inhibitors; hit rate 48% among 840; AID 602200, 2012
VDR bla reporter = qHTS for Inhibitors of the vitamin D receptor (VDR): Hit Validation using a Beta-Lactamase Assay; shares compounds with VDR inhibitor; VDR beta-lactamase reporter cells, FRET ratio; cells co-treated with VDR agonist LG190178; Potency, µM (doses to about 46.1 µM), for inactives: at the highest dose activity change, negative = inhibition, usual class: inhibitors; hit rate 23% among 840; AID 602202, 2012; also: % is scaled to controls: 0 for no effect and ±100 for the full control effect
VDR viability = qHTS for Inhibitors of the vitamin D receptor (VDR): Hit Validation using a Cytotoxicity Assay. shares compounds with VDR inhibitor. cytotoxicity counter-screen, cell viability, qHTS. Potency, µM (series often up to 48.3 µM), for the others: top-dose activity change, negative = cytotoxicity, hits mostly cytotoxic. hit rate 18% among 840. AID 602204, 2012;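 also: plate controls were DMSO for no effect and high-concentration cycloheximide for full effect; nearly all actives have a fitted effect of over 75% in size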
Starred values were filed as active, the others as inactive; ? = inconclusive; nt = no result given; [ ] = dose if it differs, or a comment. Shown is part of a subset that was picked to be rich in hits. Calls follow the shape of the dose curve; as a rule, active = well fitted curve in the direction sought with a large enough effect; inconclusive = small, poorly fitted or top-dose-only effect, or another doubt; inactive = no such curve, though single readings can be large; an effect the other way counts as inactive or inconclusive. Potency is read from the fitted curve at half-maximal effect.

SMILES	ALOX12 inh	G9a inh	Sfp PPTase inh	VDR inhibitor	Glioma ERSR ind	VDR confirm	VDR FP	VDR bla reporter	VDR viability
CCNC(=S)Nc1ccc(Cl)cc1	-16%	6%	-2%	3%	-1%	nt	nt	nt	nt
CNc1ccc(Br)cc(C(=O)/C=C/c2ccc(Cl)cc2Cl)c1=O	13µM*	35µM*	14µM*	?	-12%	3.5*	?	?	10%
CN(CCC#N)C(=O)COC(=O)c1ccc2[nH]c3c(c2c1)CCCC3	-7%	-49%	-3%	-19%	2%	nt	nt	nt	nt
O=C(Cn1c(NCc2ccccc2)nc2ccccc21)Nc1ccc2c(c1)OCCO2	-19%	nt	nt	nt	nt	nt	nt	nt	nt
Oc1cc2c(cc1C(c1ccc(Br)cc1)N1CCCC1)OCO2 (stereo not drawn)	11µM*	1.6µM*	18µM*	40µM*	-7%	13*	10µM*	-4%	?
COc1ccc(Br)cc1C1Sc2ccccc2NC2=C1C(=O)c1ccccc12 (stereo not drawn)	-20%	-6%[59 µM]	nt	-21%	-1%	nt	nt	nt	nt
CCOc1ccccc1NC(=O)c1nc(S(=O)(=O)Cc2ccccc2)ncc1Cl	-8%	40µM*	-9%	11µM*	-15%	6.7*	3.2µM*	6.5µM*	8.2µM*
O=C(O)c1ccc(/C=C2\COc3ccccc3C2=O)cc1	-3%	6%[59 µM]	?	20µM*	?	21*	22µM*	?	?
Cc1ccc(OCCOC(=O)C2COc3ccccc3O2)cc1 (stereo not drawn)	15%	nt	nt	nt	nt	nt	nt	nt	nt
Cc1ccc(-c2nn(-c3ccccc3)cc2C=C2C(=O)CC(C)(C)CC2=O)cc1	7.9µM*	15%[0.0925 µM]	25µM*	25µM*	?	?	3.5µM*	17%	-15%
Oc1ccc(C(=S)N2CCN(c3cccc(Cl)c3)CC2)cc1	?	5µM*	16µM*	?	-2%	?	?	-23%	4%
[O-]/[N+](=C\c1ccncc1)c1ccc(Cl)cc1	-22%	nt	nt	nt	nt	nt	nt	nt	nt
O=C(CSC1=NS(=O)(=O)c2ccccc21)Nc1ccccc1	-10%	7.9µM*	13µM*	16µM*	-5%	11*	-18%	-6%	-14%
O=C1C(=O)c2c(C(=O)c3ccccc3)coc2-c2ccccc21	?	45µM*	56µM*	3.2µM*	-7%	4.2*	?	?	18µM*
CCc1ccc2nc(-c3ccccn3)cc(C(=O)O)c2c1	30%	nt	nt	nt	nt	nt	nt	nt	nt
O=C(Nc1nc(-c2ccccn2)cs1)c1cc(Cl)ccc1[N+](=O)[O-]	?	5.6µM*	45µM*	79µM*	-2%	24*	-20%	2%	-2%
Cc1ccc(CNC(=O)c2ccc(CS(=O)Cc3ccc(C)cc3)o2)cc1 (stereo not drawn)	8%	nt	nt	nt	nt	nt	nt	nt	nt
